Compound activity deposited in PubChem BioAssay by National Center for Advancing Translational Sciences (NCATS).
TSHR antag: Antagonists of the Thyroid Stimulating Hormone Receptor: HTS campaign; Thyrotropin receptor (Homo sapiens), P16473; TSHR-expressing cells, TSH-stimulated cAMP HTRF, 2 h; hits give low values; activity change, negative = inhibition, % at 11.5 µM; 330,000 tested, 0.2% active;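 active = activity change below a set negative limit, meaning inhibition stronger than a set level, cut at about -70% in these data; inconclusive = activity change between two set negative limits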; also: % is scaled to controls: 0 for no effect and ±100 for the full control effect
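Inhibition of cAMP made by TSHR-expressing cells under TSH stimulation (4nM final, EC80; 2 h, 37 deg C) is quantified with a one-step lysis HTRF kit, anti-cAMP cryptate versus cAMP-d2.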
GLP1R ag: qHTS of GLP-1 Receptor Agonists; Glucagon-like peptide 1 receptor (Homo sapiens), P43220; HEK293 GLP-1R CRE-luciferase, luminescence, 4-6 h; cells express a hypersensitive GLP-1R form; Potency, µM (titrated, usually from 45.6 µM), inactives show at the highest dose activation, usual class: activators; 380,000 tested, 0.007% active; also: potency is read from the fitted curve at half-maximal effect; % of control where 0% means no effect
PTHR1 agonist: qHTS for PTHR1 Agonists: Primary Screen. HEK293 GP2 PTHR1 cells, GloSensor cAMP luminescence, 1 h. Potency, µM (series often up to 115 µM), without a hit: at the top dose activation, most hits filed as activators. 410,000 tested, 0.075% active. AID 743266, 2014; also: potency is read from the fitted curve at half-maximal effect; nearly all actives have a fitted effect of over 55% in size
Target sequence (Q03431 whole entry, looked up): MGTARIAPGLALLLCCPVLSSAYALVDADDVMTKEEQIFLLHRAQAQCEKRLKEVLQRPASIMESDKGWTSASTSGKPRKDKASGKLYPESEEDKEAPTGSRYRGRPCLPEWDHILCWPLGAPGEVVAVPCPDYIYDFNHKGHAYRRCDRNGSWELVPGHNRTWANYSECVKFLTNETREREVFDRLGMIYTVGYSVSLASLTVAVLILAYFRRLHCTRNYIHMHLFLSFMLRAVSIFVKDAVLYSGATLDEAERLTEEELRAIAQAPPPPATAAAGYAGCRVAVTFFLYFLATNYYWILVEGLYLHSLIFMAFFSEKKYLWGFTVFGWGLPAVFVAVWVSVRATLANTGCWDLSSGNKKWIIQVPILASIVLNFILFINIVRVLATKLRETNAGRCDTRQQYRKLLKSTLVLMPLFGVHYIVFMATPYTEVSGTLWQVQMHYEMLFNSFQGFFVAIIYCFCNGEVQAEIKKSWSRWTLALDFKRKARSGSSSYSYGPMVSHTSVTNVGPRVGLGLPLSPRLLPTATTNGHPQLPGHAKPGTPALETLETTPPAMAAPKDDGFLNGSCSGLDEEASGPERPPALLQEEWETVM
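HEK-293-derived GP2 cells expressing PTHR1 and a GloSensor cAMP reporter, 3,000/well, plated overnight, given luciferin plus IBMX (each 0.5 mM as added) for 1 h at 37 °C, then compound for 1 h at 37 °C. Luminescence was read after 15 min at room temperature.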
GLP-1R inv ag: qHTS of GLP-1 Receptor Inverse Agonists (Inhibition Mode). 410,000 tested, 1.6% active. HEK293 GLP-1R CRE-luciferase, luminescence, 24 h; GLP-1R form is constitutively active. AID 624417, 2012. Glucagon-like peptide 1 receptor (Homo sapiens), P43220. Potency, µM (doses to about 38.3 µM), without a hit: top-dose activity change, negative = inhibition, most hits filed as inhibitors; also: potency is read from the fitted curve at half-maximal effect; % is scaled to controls: 0 for no effect and ±100 for the full control effect; nearly all actives have a fitted effect of over 55% in size
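Inverse agonists were sought by their lowering of basal cAMP reporter luciferase output in HEK293 cells stably carrying constitutively active human GLP-1R, after 24 h compound treatment.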
GLP1R cytotox: qHTS of GLP-1 Receptor Inverse Agonists: Cytotox Screen; HEK293 cAMP-luciferase reporter cells, luminescence, 24 h; Potency, µM (doses to about 38.3 µM), without a hit: at the top dose activity change, negative = inhibition, usual class: inhibitors; AID 624418, 2012; 410,000 tested, 0.13% active;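 also: loss of luciferase light is scored as toxicity; potency is read from the fitted curve at half-maximal effect; % is scaled to controls: 0 for no effect and ±100 for the full control effect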
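A 23 nL compound transfer followed 12 hours of cell culture at 37 deg C; exposure then lasted 24 hr. Luciferase assay detection reagent was dispensed and plates read for luminescence after a 12 min room-temperature wait.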
Numbers without * were called inactive; i = inactive; ? = inconclusive; . = no result shown; [ ] = dose if it differs, or a comment. Hits are enriched below; roughly 1.8% of the tested compounds scored in any of these assays. Unless noted, calls follow the shape of the dose curve; as a rule, active = well fitted curve in the direction sought with a large enough effect; inconclusive = small, poorly fitted or top-dose-only effect, or another doubt; inactive = no such curve, though single readings can be large; an effect the other way counts as inactive or inconclusive.

SMILES | TSHR antag | GLP1R ag | PTHR1 agonist | GLP-1R inv ag | GLP1R cytotox
COc1ccc(CNS(=O)(=O)c2cc3c(cc2C)N(C)CCO3)cc1 | -10 | 7% | i | 7.9µM* | 12%
CCc1ccccc1NC(=O)C(CC)Oc1ccccc1-c1nnc(-c2ccccc2)o1 (centres undefined) | . | . | -7% | ? | -15%
COc1cc(NC(=O)c2cccc3c(-c4cccnc4)coc23)cc(OC)c1OC | . | -12% | -88% | ? | ?
Cc1nc(N2N=C3/C(=C/c4ccc(F)cc4)CCCC3C2c2ccc(F)cc2)sc1C(=O)N(C)C (centres undefined) | 44 | -4% | -21% | 10µM* | 410%
Cc1ccc(-n2c(C)nc3ccccc3c2=O)c(C)c1 | -72* | 13% | i | -22% | -1%
Cc1ccc(NC(=O)C(CC(C)C)NS(=O)(=O)c2ccc3c(c2)oc(=O)n3C)c(C)c1 (centres undefined) | . | -1% | -12% | -15% | ?
Cc1nc2ccccc2c(=O)n1-c1cccc(O)c1 | -1 | 15% | -20%[57.5 µM] | 24% | 17%
C=C(C(=O)c1ccccc1)C(C)CC(=O)c1ccccc1 (centres undefined) | -19 | -12% | -83% | 8.9µM* | ?
O=C(CCl)Nc1cc(S(=O)(=O)N2CCCCCC2)ccc1Cl | 1 | -5% | -19% | ? | 11µM*
COc1cccc(/C=N/Nc2ccc([N+](=O)[O-])cc2)c1O | -8 | 6% | -26% | 1.8µM* | ?
O=C(Cn1ncc(Cl)c(Cl)c1=O)NCC1CCCCC1 | 26 | -23% | -25% | ? | 10µM*
CN1CCN(CCCN2c3ccccc3Sc3ccc(C(F)(F)F)cc32)CC1 | -11 | -1% | -11% | 8.9µM* | ?
CC12CCC(=O)CC1CCC1C2CCC2(C)C1CCC2(C)O (centres undefined) | . | -7% | . | . | .
NCC(=O)c1ccccc1 | . | 7% | -7% | 9% | 6%
CC1CCC(C(C)C)C(OC(=O)c2ccccc2N)C1 (centres undefined) | . | -1% | . | . | .
CC(=O)Oc1ccc(-c2ccc(C(=O)Nc3cccc(S(=O)(=O)N4CCOCC4)c3)cc2)cc1 | -34 | 0% | -51% | 1.4µM* | ?
COc1cc([C@@H]2c3cc4c(cc3[C@@H](O[C@@H]3O[C@@H]5CO[C@@H](C)O[C@H]5[C@H](O)[C@H]3O)[C@H]3COC(=O)[C@H]23)OCO4)cc(OC)c1O | . | 4% | -8% | 2.8µM* | ?
COc1ccc2sc(-c3ccc(SC)cc3)c(-c3ccc(O)cc3)c2c1 | 18 | -5% | -40% | 5.6µM* | ?
COC(=O)c1ccc(Nc2cc(C)nc3ccc(C)cc23)cc1 | -4 | 5% | -34% | 10µM* | ?
COc1ccccc1N(CC(=O)NC1CCCC1)C(=O)c1cnn(C(C)C)c1 | 11 | 1% | -2% | 1% | -7%
Cc1cc(N=Nc2ccccc2C)ccc1N | . | 17% | -23% | 10µM* | -21%
CCCCc1ccc2[nH]cc(CCN)c2c1 | -9 | -1% | i | 10µM* | ?
O=C(CNC(=O)OCc1ccccc1)NCC(=O)Nc1ccc(Br)cc1C(=O)c1ccccc1 | 28 | 4% | -25% | 1% | -2%
CO[C@@H](COC(N)=O)C1=C(N2CC2)C(=O)C(C)=C(N2CC2)C1=O | . | -1% | . | . | .
CN(C)C(=O)Oc1ccc(Cl)c2cccnc12 | -4 | 0% | i | -1% | -4%
SMILES | TSHR antag | GLP1R ag | PTHR1 agonist | GLP-1R inv ag | GLP1R cytotox
C=C1C(=O)O[C@@H]2C[C@@H](C)[C@@H]3C=CC(=O)[C@@]3(C)[C@@H](O)[C@H]12 | 4 | -10% | -54% | 2.5µM* | ?
CCc1cccc(NC(=O)c2ccc(NC(=O)N3CCSc4ncccc43)cc2)c1 | . | . | -32% | -6% | -10%
COc1ccc(CCNC(=O)c2cnc3sc(N4CCCCCC4)nn3c2=O)cc1 | . | . | -84% | -6% | 5%
O=C(CNC(=O)OCc1ccccc1)Nc1ccc(Br)cc1C(=O)c1ccccc1 | -2 | -9% | i | 11µM* | -27%
COc1ccccc1CNc1nc(NCc2ccccc2SC)c2sccc2n1 | . | -1% | -92% | ? | -26%
O=C1C=C(c2c(O)ccc3ccccc23)c2ccccc2C1=O | . | -5% | -34% | ? | 10µM*
CCCCCCCSc1cc(OC)c(CCNC)cc1OC | 0 | -17% | -11% | ? | ?
COc1ccccc1CNc1nc(NCc2ccccc2OC)c2sccc2n1 | . | -3% | -43% | 11µM* | ?
Cc1csc2nc(COC(=O)c3ccccc3NC(=O)c3ccc(F)cc3)cc(=O)n12 | . | . | -37% | 11% | -4%
CN(C)C(=O)Oc1c(Cl)cc(Cl)c2ccccc12 | 2 | -2% | -9% | 11µM* | 7%
COc1ccc(-c2coc3c(C(=O)Nc4cc(OC)c(OC)c(OC)c4)cccc23)c(C)c1 | . | -5% | -45% | 4.5µM* | -21%
COC(=O)C1=C(c2ccc(-c3ccccc3)c(F)c2)C[C@@H]2CC[C@H]1N2C(=O)NCCCOC(C)C | -83* | 4% | i | 14% | 16%
C[N+]1(CCF)[C@@H]2CC[C@@H]1CC(OC(=O)C(O)(c1ccccc1)c1ccccc1)C2 (some centres undefined) | . | 11% | . | . | .
O=C(CCN1CCN(CCO)CC1)N1c2ccccc2Sc2ccc(C(F)(F)F)cc21 | -6 | -1% | -22% | -32% | -16%
COc1ccc(NC(=O)C(c2ccccc2)n2c(=O)c(-c3cc4ccccc4[nH]3)nc3ccccc32)cc1 (centres undefined) | . | . | i | ? | i
O=C(NCCc1ccccc1)c1ccc(CSc2nc3cccnc3n2Cc2ccc(F)cc2)cc1 | . | . | -13% | ? | -7%
Cc1cccn2c(=O)cc(COc3cccc(NC(=O)COc4ccc(F)cc4)c3)nc12 | . | . | -85% | 1% | -16%
CC(C)(C#CC(=O)O)OOC(c1ccccc1)(c1ccccc1)c1ccccc1 | 0 | -6% | -55% | 11µM* | -20%
COc1cc(OC)c(OC)cc1CN1CCc2nc(N3CCN(c4ccccc4F)CC3)ncc2C1 | . | . | -35% | -7% | -1%
COc1ccccc1/C=C/CN1CCC(n2nccc2NC(=O)CCc2ccccc2)CC1 | -5 | -6% | -53% | ? | ?
Cc1ccc(NC(=O)CN(C)C(=O)Cn2ncc(Cl)c(Cl)c2=O)cc1 | 3 | -30% | -24% | ? | ?
Cc1ccc(-n2c(C)cc(/C=N/NC(N)=S)c2C)cc1 | -13 | -16% | -6% | ? | ?
Cc1cc(OC(=O)N(C)C)nc(SCc2c(Cl)cccc2Cl)n1 | -11 | 6% | -95% | 10µM* | 1%
